Test results from PubChem BioAssay (NCATS).
Results filed as inconclusive are left out. Values without a mark were called inactive. Calls of active or inactive are those of the source. The call rests on the fitted dose curve; in most records, active means well fitted inhibition curve with a large enough effect; inconclusive means small, poorly fitted or top-dose-only effect; inactive means no such curve, though single readings can be large or run the other way.

target: Retinaldehyde dehydrogenase 3 (Homo sapiens) (UniProt P47895); assay: qHTS for Inhibitors of the Aldehyde Dehydrogenase Family (ALDH1A3) Confirmatory screens (AID 2061311); settings: ALDH inhibition qHTS; series mostly up to 46 µM; activity change, negative = inhibition: at the top concentration; further: nearly all actives have a fitted effect of over 60% in size; further: potency means the concentration at half of the fitted maximal effect
On the % scale 0 is the no-effect control and ±100 the full control effect.

Compound	activity change, negative = inhibition [%]	Potency
NC(=O)c1cccc(-c2cc(OC(=O)NC3CCCCC3)ccc2O)c1	-11.8	
CC(=O)N(O)CCCCCN1C(=O)CCC1=O	-15.4	
O=C1C(c2c(O)[nH]c3ccccc23)=Nc2ccccc21	-10.5	
CC(C(=O)O)c1ccc2c(c1)CC(=O)c1ccccc1S2 (stereo not given)	-8.13	
CNC(=O)Nc1ccc(OC)c(NC(=O)NC(=O)c2cc(F)c(F)cc2Cl)c1	-7.81	
C/C(=N\N=C(N)N)c1cc(NC(=O)CCCCCCCCC(=O)Nc2cc(/C(C)=N/N=C(N)N)cc(/C(C)=N/N=C(N)N)c2)cc(/C(C)=N/N=C(N)N)c1	2.54	
C=CC(=O)N1CCCN(c2cc(NCCC(=O)O)nc(-c3ccccn3)n2)CC1	-10.6	
CC(C)Nc1cc(-c2c[nH]c(C(=O)N[C@H](CO)c3cccc(Cl)c3)c2)c(Cl)cn1	-11	
CCOc1ccc(Cc2nc(-c3c(C)nc4ccccn34)cs2)cc1		14.1 µM (active)
O=C(CCCCCCNC(=O)c1cnc(N(c2ccccc2)c2ccccc2)nc1)NO	-14.8	
CC(C)c1c(-c2cnn(C(C)(C)C)c2)nc2c(C#N)c[nH]n2c1=O	-6.07	
COc1ccc(NC(=O)N2CCc3c2ccc2ccccc32)cc1N1CCN(C)CC1	-13.5	

target: Retinaldehyde dehydrogenase 3 (Homo sapiens) (UniProt P47895); assay: qHTS for Inhibitors of the Aldehyde Dehydrogenase Family (ALDH1A3) Validation screen (AID 2061312); settings: ALDH1A3 enzyme inhibition qHTS validation, fluorescence; series mostly up to 84.7 µM; activity change, negative = inhibition: at the top concentration; further: nearly all actives have a fitted effect of over 45% in size

Compound	activity change, negative = inhibition
CN1CCN(C2=Nc3ccccc3Nc3ccc(O)cc32)CC1	-3.87%
CCOc1ccc2ccccc2c1C(=O)N[C@@H]1C(=O)N2[C@@H]1SC(C)(C)[C@@H]2C(=O)O	27.4%
CCOc1ccc(Nc2nc(-c3c(C)nc4ccccn34)cs2)cc1	95%
CC(C)(Cc1ccccc1)NCC(O)c1ccc(O)c(NS(C)(=O)=O)c1 (stereo not given)	-18.2%
S=C(c1ccc(-c2ccc(Cl)c(Cl)c2)o1)N1CCCCC1	-7.98%
NCCCCN(Cc1nc2ccccc2[nH]1)[C@H]1CCCc2cccnc21	-28.7% [at 42.4 µM]
COc1cc2nc(N3CCCC3)nc(NCCCCCN3CCCC3)c2cc1OC	110%

target: Retinal dehydrogenase 2 (Homo sapiens) (UniProt O94788); assay: qHTS for Inhibitors of the Aldehyde Dehydrogenase Family (ALDH1A2) Confirmation screens (AID 2061314); settings: ALDH1A2 enzyme inhibition qHTS confirmation; series mostly up to 45.9 µM; activity, negative = inhibition: at the top concentration; further: nearly all actives have a fitted effect of over 65% in size; further: potency means the concentration at half of the fitted maximal effect

Compound	activity, negative = inhibition	outcome	Potency
CNC(=O)c1cc(Oc2ccc(NC(=O)c3cccc(C(F)(F)F)c3)cc2)ccn1	2.61%		
COc1cc(/C=C/C(=O)O[C@H]2[C@H](OC(=O)/C=C/c3cc(OC)c(O)c(OC)c3)O[C@H](CO[C@@H]3O[C@H](CO)[C@@H](O)[C@H](O)[C@H]3O)[C@@H](O)[C@@H]2O)ccc1O	-18.3% [at 16.7 µM]		
CN1CCN(C2=Nc3ccccc3Nc3ccc(O)cc32)CC1	-1.9%		
CCOc1ccc2ccccc2c1C(=O)N[C@@H]1C(=O)N2[C@@H]1SC(C)(C)[C@@H]2C(=O)O	-21.1%		
CC(=O)OCC(=O)[C@@]1(O)[C@H](C)C[C@H]2[C@@H]3C=C(C)C4=Cc5c(cnn5-c5ccccc5)C[C@]4(C)[C@@H]3[C@@H](O)C[C@@]21C		inactive	
COc1cc(NC(=O)c2ccccn2)ccc1Cl	-1.94%		
OC[C@@]1(O)CO[C@@H](OC[C@H]2O[C@@H](Oc3ccccc3)[C@H](O)[C@@H](O)[C@@H]2O)[C@@H]1O	-25.6% [at 25.6 µM]		
Cc1nc2c(C#N)c[nH]n2c(=O)c1C(C)C		inactive; activator	
CCC[C@H](N[C@@H](C)C(=O)N1[C@H](C(=O)O)C[C@@H]2CCCC[C@@H]21)C(=O)O	-18.7%		
C=C1CC23CC1CCC2C12OC(=O)C(C)(CCC1O)C2C3C(=O)O (stereo not given)	-22.5% [at 25.6 µM]		
CCOc1ccc(Nc2nc(-c3c(C)nc4ccccn34)cs2)cc1	-4.35%		
CC(C)(Cc1ccccc1)NCC(O)c1ccc(O)c(NS(C)(=O)=O)c1 (stereo not given)	-10.1%		
CSC(=O)OCC1=C[C@@H]2OC(=O)C3=CO[C@@H](O[C@@H]4O[C@H](CO)[C@@H](O)[C@H](O)[C@H]4O)[C@H]1[C@@H]32	-1.19% [at 25.6 µM]		
O=C(OCC1=C[C@@H](O)[C@@H]2C=CO[C@@H](O[C@@H]3O[C@H](CO)[C@@H](O)[C@H](O)[C@H]3O)[C@H]12)c1ccc(O)cc1	-22.9% [at 25.6 µM]		
C=C(C)C(=O)O[C@H]1[C@H]2C(=C)C(=O)O[C@@H]2/C=C(\CO)CC/C=C(/C=O)[C@@H]1O	-26.8% [at 25.6 µM]		
COc1cc(/C=C/C(=O)OC[C@H]2O[C@@H](OC3OC=C(C(=O)O)C4C(O)CC(C)(O)C34)[C@H](O)[C@@H](O)[C@@H]2O)cc(OC)c1O (stereo not given in full)	-10.1% [at 16.7 µM]		
CN(C)c1cccc(-c2c3c(=O)n(-c4ccccc4Cl)[nH]c3cc(=O)n2C)c1	-18.7%		
NCCCCN(Cc1nc2ccccc2[nH]1)[C@H]1CCCc2cccnc21	-21.8% [at 25.6 µM]		
COc1cc(/C=C/c2cc(O)cc(O[C@@H]3O[C@H](CO)[C@@H](O)[C@H](O)[C@H]3O)c2)ccc1O	1.98% [at 25.6 µM]		
C=C1CC[C@H]2[C@@](C)(CCC(OC3OC(CO)C(O)C(O)C3O)[C@@]2(C)CO)C1C(=O)CC1=CCOC1=O (stereo not given in full)	-4.52% [at 25.6 µM]		
CC1(C)[C@H](C(=O)O)N2C(=O)C[C@H]2S1(=O)=O	-15.3%		
CC1(COc2ccc3c(c2)ncn3-c2ccc3cccc(N4CCC(N)CC4)c3n2)COC1			14.2 µM (active)
COc1ccc(NC(=O)N2CCc3c2ccc2ccccc32)cc1N1CCN(C)CC1		inactive	
COc1cc2nc(N3CCCC3)nc(NCCCCCN3CCCC3)c2cc1OC	-7.25%		
C/C=C1\[C@H](O[C@@H]2O[C@H](CO)[C@@H](O)[C@H](O)[C@H]2O)OC=C(C(=O)OC)[C@H]1CC(=O)OC[C@H]1O[C@@H](OCCc2ccc(O)cc2)[C@H](O)[C@@H](O)[C@@H]1O	-18.4% [at 16.7 µM]		
CC1CCC23COC(=O)C2=CC(O)CC3C1(C)CCC1=CC(O)OC1=O (stereo not given)	-33.1% [at 25.6 µM]		
